In PubChem BioAssay AID588436 (Broad Institute, 2011):
In all, about 350,000 compounds went through this assay and about 550 (0.16%) were called active. Cut-off read from the data, not from the text of the source: active = activation mostly above about 9.7% (no sharp cut-off); inconclusive = no clear call, values can overlap the other calls; inactive = mostly below about 3.7%. This excerpt belongs to a sample that is enriched for actives.

Assay: induces V. cholerae light production without autoinducers, primary screen, BH1578 luxS cqsA deficient, single point (AID 588436)
Conditions: V. cholerae BH1578 lux reporter, luminescence, 6 h, at 18.7 µM; hits give high values

Question: Which activation does the source give for `CCN(CC)S(=O)(=O)c1ccc2c3c(cccc13)C(=O)S2` here?
Answer: inactive

Question: Which activation does the source give for `COc1ccc(NC(=O)CN(C)C(=O)CC2CCCCC2)cc1` here?
Answer: -0.68% (inactive)

Question: For `COc1ccc(C)cc1NC(=O)NCCCCc1ccccc1`, which activation is on record?
Answer: inactive

Question: With `Cc1ccc(SCC(=O)c2sc(-c3ccccc3)nc2C)cc1` as the molecule, how does the activation read?
Answer: 25% (active)

Question: For `COC(=O)Cc1ccc(OCC(=O)Nc2ccc(OC(F)(F)F)cc2)cc1`, which activation is on record?
Answer: -0.392% (inactive)

Question: Which activation does the source give for `COc1cc(C(=O)NCC(=O)NCCSc2ccc(Br)cc2)cc(OC)c1OC` here?
Answer: inactive

Question: Which activation does the source give for `O=c1cc(CO)oc(C(Nc2cccc([N+](=O)[O-])c2)c2ccccn2)c1O` (configuration not stated) here?
Answer: -0.237% (inactive)

Question: With `O=C(O)c1cc(S(=O)(=O)Nc2ccc3cn[nH]c3c2)ccc1Br` as the molecule, how does the activation read?
Answer: -0.342% (inactive)

Question: For `CCn1c2c(c3ccc(OC)cc31)CCCC2=O`, which activation is on record?
Answer: inactive

Question: With `CCCc1nc2ccccc2c(C(=O)OCc2nnc(-c3cc(OC)c(OC)c(OC)c3)o2)c1CC` as the molecule, how does the activation read?
Answer: -0.28% (inactive)

Question: With `CCN1CN(Cc2ccccc2)CNC1=S` as the molecule, how does the activation read?
Answer: inactive

Question: Which activation does the source give for `COc1ccccc1C(=O)NCCn1cc(SCC(=O)NCc2ccco2)c2ccccc21` here?
Answer: -0.41% (inactive)

Question: Which activation does the source give for `COc1ccccc1CN1CCN(C(=O)Cc2ccccc2)CC1` here?
Answer: inactive

Question: With `CN(C)c1ccc(CNC23CN4CN(CN(C4)C2)C3)cc1` as the molecule, how does the activation read?
Answer: 54% (active)

Question: With `O=C(O)CCSc1nnc(-c2ccccc2)n1-c1ccccc1` as the molecule, how does the activation read?
Answer: 4% (inactive)

Question: For `COCC1CCCCN1C(=O)c1cc(COc2ccc(C)c(C)c2)on1` (configuration not stated), which activation is on record?
Answer: inactive

Question: For `CC(NCc1cccs1)C(=O)Nc1cc(Cl)cc(Cl)c1` (configuration not stated), which activation is on record?
Answer: -0.542% (inactive)

Question: For `CC(C)Cc1ccc(S(=O)(=O)N2CCN(C(=O)c3ccco3)CC2)cc1`, which activation is on record?
Answer: -6.25% (inactive)

Question: For `COc1cc(OC)cc(C(=O)Nc2ccc(-c3nc4ccccc4o3)c(O)c2)c1`, which activation is on record?
Answer: -1.79% (inactive)

Question: For `Fc1c(F)c(C(F)(F)F)c(F)c(F)c1N1CCN(c2ccc3nnc(C(F)(F)F)n3n2)CC1`, which activation is on record?
Answer: 0.463% (inactive)

Question: With `CCNC(=O)CCc1nc(-c2ccc(C(C)(C)C)cc2)no1` as the molecule, how does the activation read?
Answer: inactive

Question: With `NNC(=O)c1nnn(-c2nonc2N)c1CN1CCCC1` as the molecule, how does the activation read?
Answer: 67.1% (active)

Question: Which activation does the source give for `CS(=O)(=O)N1CCCC(C(=O)Nc2ccccc2C(F)(F)F)C1` (configuration not stated) here?
Answer: -3.85% (inactive)

Question: Which activation does the source give for `Oc1ccc(CNc2ccccc2O)cc1` here?
Answer: -0.266% (inactive)

Question: With `COc1ccccc1NC(=O)c1cc(N2C(=O)C3C4CCC(C4)C3C2=O)ccc1Cl` (configuration not stated) as the molecule, how does the activation read?
Answer: inactive

Question: Which activation does the source give for `Cc1cc(C)c(S(=O)(=O)n2cc(C(C)C(N)C(=O)O)c3ccccc32)c(C)c1` (configuration not stated) here?
Answer: inactive

Question: Which activation does the source give for `Cc1cccc(CN2CCC(n3nccc3NC(=O)c3ccccc3C)CC2)n1` here?
Answer: -0.82% (inactive)
